# The list is not random: actives were taken first. Their share in the collection is about 4.6%.
# TRHR PAM = qHTS for Small Molecule Agonists and Allosteric Enhancers of Human TRH Receptor: Primary Screen for Enhancers; Thyrotropin-releasing hormone receptor (Homo sapiens), P34981; TRHR cells, fluo-8 calcium fluorescence, EC20 TRH enhancement; enhancement, % at 2 µM; 0.66% of 360,000 active; in the data active = enhancement above about 30%; also: 0% is about no effect
# Target sequence (P34981 whole entry, looked up): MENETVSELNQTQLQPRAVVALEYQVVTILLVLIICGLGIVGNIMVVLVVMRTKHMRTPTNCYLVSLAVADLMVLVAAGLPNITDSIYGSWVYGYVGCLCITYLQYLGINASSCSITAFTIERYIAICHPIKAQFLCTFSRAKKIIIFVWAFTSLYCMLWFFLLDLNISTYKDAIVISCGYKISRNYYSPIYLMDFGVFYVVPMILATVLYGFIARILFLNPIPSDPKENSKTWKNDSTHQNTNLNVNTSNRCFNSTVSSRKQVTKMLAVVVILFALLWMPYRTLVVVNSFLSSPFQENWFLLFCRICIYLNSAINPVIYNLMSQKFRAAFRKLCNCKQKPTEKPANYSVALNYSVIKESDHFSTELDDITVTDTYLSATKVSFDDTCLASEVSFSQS
#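 Enhancer read-out: after compound pinning and an initial kinetic agonist-mode read, an EC20 of TRH (10 nM final) was injected and fluo-8 calcium signal (Ex 480/Em 530) followed at 1 s/cycle for 100 cycles in TRHR-expressing cells.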
# D1 PAM = Potentiators of Human D1 Dopamine Receptor: qHTS; D(1A) dopamine receptor (Homo sapiens), P21728; HEK293 TREx D1 cells, calcium flux, dopamine EC20 potentiation; potentiation, % at 10 µM; 0.036% of 360,000 active; in the data active = potentiation above about 30%; also: 0% is about no effect
# D1 antag = Antagonist of Human D 1 Dopamine Receptor: qHTS; D(1A) dopamine receptor (Homo sapiens), P21728; HEK293 TREx D1 cells, calcium flux, dopamine EC80; active compounds read low; activity change, negative = inhibition, % at 10 µM; 3.2% of 360,000 active; AID 504652, 2011; in the data active = activity change below about -30%; also: % is scaled to controls: 0 for no effect and ±100 for the full control effect
#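 HEK293 T-REx cells expressing inducible, force-coupled D1 receptor; no-wash Ca dye, 30–90 min RT. Cmpd → 180 s read at 1 Hz → EC80 DA → 180 s read.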
# TRHR agonist = qHTS for Small Molecule Agonists and Allosteric Enhancers of Human TRH Receptor: Primary Screen for Agonists; Thyrotropin-releasing hormone receptor (Homo sapiens), P34981; TRHR cells, calcium flux fluo-8, FDSS agonist mode; activation, % at 2 µM; 0.18% of 360,000 active; also: 0% is about no effect
#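 TRHR-expressing cells, plated overnight in medium with 10% serum, were loaded with fluo-8 calcium dye at room temperature. After a 10 s baseline, library compound was pin-added and calcium release was recorded kinetically (ex 480/em 530) as agonist response.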
# D1 agonist = Allosteric Agonists of the Human D1 Dopamine Receptor: qHTS | D(1A) dopamine receptor (Homo sapiens), P21728 | HEK293 T-REx D1 cells, calcium flux, agonist mode | activation, % at 2 µM | 1% of 360,000 active; also: 0% is about no effect
#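 Inducible HEK293 T-REx D1 cells, force-coupled to calcium signalling, were plated at 4000 cells/well with tetracycline and held overnight at 30 C. After no-wash calcium dye loading, compound-evoked calcium rise over 180 s flagged agonists.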
# Starred values were filed as active, the others as inactive; . = no result given; ! = not confirmed by another sample. Rule as the data show it, unless noted: active = activation above about 30%; inactive = the rest.
SMILES,TRHR PAM,D1 PAM,D1 antag,TRHR agonist,D1 agonist
COc1ccc(S(=O)(=O)N2CCC(C(=O)NCc3cccnc3)CC2)cc1OC,-1,22,-52*,-1,2
COc1ccc(C)cc1NC(=O)CSc1nc2scc(C)c2c(=O)[nH]1,5,5,-31*,2,11
COc1cccc(N2CCN(C(=O)c3cnn(-c4ccc(C)cc4C)c3C3CCN(C(=O)OC(C)(C)C)CC3)CC2)c1,-13,-1,-7,-1,1
CCc1cc2c(NCC3CCCO3)ncnc2s1 (stereo not given),-3,-6,-3,0,5
COc1ccc(S(=O)(=O)N2CCCC(C(=O)O)C2)cc1 (stereo not given),1,-2,2,0,0
Cc1ccc(C(=O)NCC(=O)NCC(=O)OCC(=O)c2ccc(F)cc2)cc1,-1,-3,-52*,-1,2
O=C(CN(C(=O)CNS(=O)(=O)c1ccc(F)cc1)c1ccc(F)cc1)NCc1ccco1,9,-6,-32*,0,25
Cc1cc(C(=O)COC(=O)C2=NNC(=O)CC2)c(C)n1-c1ccc(OC(F)F)cc1,6,-3,-35*,0,11
CCc1c(C)nc(N2CCN(c3ccc(F)cc3)CC2)[nH]c1=O,2,-5,-9,1,7
Cn1/c(=N/N=C/c2ccc([N+](=O)[O-])cc2)sc2ccccc21,-2,3,3,-1,30*
CC(C)C(=O)Nc1sc2c(c1C(N)=O)CCN(Cc1ccccc1)C2,3,-8,2,2,8
COc1ccc(OC)c2sc(N(Cc3cccnc3)C(C)=O)nc12,1,-1,.,0,0
CCOc1ccc(-c2cn3c(n2)sc2cc(C(=O)NCCCc4ccccc4)ccc23)cc1,-6,0,9,0,-1
Cc1ccc(NC(=O)CSc2nc(-c3ccco3)cc(C(F)(F)F)n2)cc1C,1,-3,-12,1,4
O=C(CCCn1c(=O)c2cccn2c2ccccc21)NCc1ccccc1Br,-4,-4,-2,0,3
CCCOc1ccc(CNC(=O)c2oc3ccc4c(c3c2C)C(=O)CC(C)(CC)O4)cc1 (stereo not given),5,-2,0,2,15
O=C(CN1C(=O)/C(=C\c2cccc(Cl)c2)Sc2ccccc21)NCCCN1CCOCC1,1,-17,-84*,-1,53*
Cc1ccc2c(c1)Sc1ccccc1CC2=O,-6,-3,-48*,-2,0
Cc1cccc(N2CCN(C(=O)Cc3c(C(=O)O)c(C)cn3C)CC2)c1C,5,2,12,0,0
Cc1ccnc(N/C=C(/NC(=O)c2ccccc2)C(=O)N/N=C\c2ccc(F)cc2)n1,0,-7,-37*,-1,0
CC(C)c1ccc(Nc2cc(C(=O)NCCc3ccccc3)c3ccccc3n2)cc1,-5,-1,-5,2,3
Cc1noc(C)c1S(=O)(=O)NC1CCN(Cc2ccccc2)CC1,6,-4,-41*,0,6
CC1CCN(S(=O)(=O)c2cc(C(=O)NCc3ccccc3)n(C)c2)CC1,2,0,14,0,0
O=C(Nc1nc2ccccc2s1)c1cccc(S(=O)(=O)N2CCc3ccccc32)c1,11,-2,-25,0,4
Cc1cc(C(=O)O)ccc1-c1ccc(/C=C2\SC(=O)N(CC(=O)Nc3ccc4c(c3)OCO4)C2=O)o1,-5,-3,-15,14,43*
SMILES,TRHR PAM,D1 PAM,D1 antag,TRHR agonist,D1 agonist
CCN(CC)CCNC(=O)C(C)c1nn(CC)c(=O)c2ccccc12 (stereo not given),2,3,-57*,1,1
CCOC(=O)c1ccc(NC(=O)CCC(=O)N2Cc3ccccc3Oc3ncccc32)cc1,14,3,9,-1,37*
CCCn1cc(S(=O)(=O)c2ccccc2)c(=O)c2cc(F)c(N3CCCC(C)C3)cc21 (stereo not given),5,7,4,-1,1
Cc1cccc(N2CCN(C(=O)c3cnn(-c4ccc(F)cc4F)c3C3CCN(C(=O)OC(C)(C)C)CC3)CC2)c1C,-2,-2,7,1,7
COc1ccc(NC(=O)c2cc3c(=O)n(C)c4ccccc4c3s2)cc1Cl,26,4,-68*,-1,1
O=C(N/N=C/c1ccc(O)cc1)c1csc2ccccc12,-6,-2,-57*,0,1
Cc1ccc2nc(/C(C#N)=C/c3cn[nH]c3-c3ccc(F)cc3)[nH]c2c1,-6,-1,-45*,0,1
CCCCn1c(=O)c2oc3ccccc3c2n(CC(=O)Nc2ccc(CC)cc2)c1=O,-14,1,10,1,0
CCCN1CCCc2cc(CN(CCCN3CCOCC3)C(=O)Nc3ccc(CC)cc3)ccc21,5,-6,3,-1,-1
CCOc1ccc(NC(=O)Cn2nnc(C(=O)OC)c2C(=O)OC)cc1,3,-2,3,1,2
COc1cccc(CNC(=O)c2c3c(nc4ccccc24)C(=O)N(C2CCCCC2)C3)c1,0,-6,13,0,2
CNc1nc(Nc2ccc(C(C)=O)cc2)nc(OC(C(F)(F)F)C(F)(F)F)n1,3,-7,-31*,1,11
Cc1ccccc1OCC(=O)Nc1ccccc1C(=O)OCc1cc(=O)n2nc(C3CC3)sc2n1,-5,1,10,0,-1
Cc1cccc(NC(=O)C2COc3ccccc3O2)c1 (stereo not given),3,5,-32*,-1,3
N#C/C(=C/c1ccco1)C(N)=S,-5,6,-5,-1,11
CN1CCN(C(=O)CCN2C(=O)/C(=C\c3ccc(Cl)cc3)SC2=S)CC1,1,-3,-43*,1,16
COC(=O)c1ccccc1NC(=O)N1CCC(N2CCN(Cc3ccc(F)cc3)C(=O)C2=O)CC1,0,-1,-39*,0,-1
COc1ccccc1N/C(N)=N/c1nc(C(F)(F)F)cc(=O)[nH]1,1,-10,-57*,0,4
Cc1ccc2nc(N3C(=O)C(O)=C(C(=O)c4ccc(C)o4)C3c3cccc(O)c3)sc2c1 (stereo not given),-2,-4,-35*,1,4
CCOCCCNC(=O)C(NC(=O)Cc1cccs1)c1ccc(C)cc1 (stereo not given),-3,-3,-44*,-1,1
Cc1ccc(NC(=O)CSc2nc(-c3cccs3)nc3cc(=O)[nH]n23)cc1,16,2,-11,0,1
CCOC(=O)N1CCC2(CC1)C(C#N)=C(N)Oc1n[nH]c(CSc3ccc(C)cc3)c12,-1,-2,-39*,1,2
Cc1ccc(Cl)cc1N1CCN(C(=O)COCc2cc(-c3ccc4c(c3)OCO4)on2)CC1,8,-3,10,1,3

# Bioassay records deposited in PubChem BioAssay by National Center for Advancing Translational Sciences (NCATS).
